According to PubChem BioAssay AID720597 (Broad Institute, 2013):
Potency and affinity values are given separately. Activity calls are given as the source filed them.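 The calls were made as follows: active = fitted half-maximal dose no more than twice the top valid tested dose, for compounds that lower signal; inconclusive = fit invalid, or curve flat with activity between -70 and -30; inactive = potency past limit, curve flat within ±30, or signal increasing.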

Biological target: NAD-dependent protein deacylase sirtuin-5, mitochondrial (Homo sapiens) (UniProt Q9NXA8)
Sequence (Q9NXA8 whole entry, looked up): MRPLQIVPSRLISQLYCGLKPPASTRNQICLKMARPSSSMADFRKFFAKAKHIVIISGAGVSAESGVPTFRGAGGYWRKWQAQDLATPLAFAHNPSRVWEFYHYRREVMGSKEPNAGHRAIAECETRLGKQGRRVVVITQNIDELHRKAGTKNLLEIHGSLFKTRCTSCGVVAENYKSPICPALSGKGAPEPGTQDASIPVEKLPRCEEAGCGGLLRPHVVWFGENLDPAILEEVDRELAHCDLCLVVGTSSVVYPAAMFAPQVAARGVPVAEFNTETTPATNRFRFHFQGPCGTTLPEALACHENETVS
Assay: SIRT5 deacylase inhibitors, dose response, biochemical, fluorescence imaging, cherry-pick, set 6 (AID 720597);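 also: lower AMC signal can also come from blocking the trypsin step; 0% = median of neutral control wells and -100% = median of positive control wells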
Details: Purified SirT5, succinyl-peptide-AMC/trypsin fluorescence; series mostly up to 15 µM; activity change, negative = inhibition: at the top concentration

Activity change, negative = inhibition, inactive:
CO[C@@H]1CN(C)C(=O)c2ccc(NS(C)(=O)=O)cc2OC[C@@H](C)N(Cc2nccs2)C[C@H]1C -9.11%, C[C@@H]1CN([C@@H](C)CO)C(=O)c2cc(NC(=O)Nc3ccc(F)cc3)ccc2O[C@@H]1CN(C)S(=O)(=O)c1ccc(Cl)cc1 5.11%, CCCC#Cc1ccc([C@H]2[C@@H](CO)N3CCCCN(S(=O)(=O)Cc4ccccc4)C[C@H]23)cc1 -4.47%, C[C@H](CO)N1C[C@H](C)[C@H](CN(C)S(=O)(=O)c2ccc(Cl)cc2)OCCCC[C@H](C)Oc2ccc(NC(=O)Nc3ccc4c(c3)OCO4)cc2C1=O -12.6%, COc1ccc(S(=O)(=O)N(C)C[C@H]2Oc3ncc(/C=C/c4ccccc4)cc3C(=O)N([C@H](C)CO)C[C@@H]2C)cc1 -4.22%, O=C(NCC[C@@H]1CC[C@@H](NC(=O)C2CC2)[C@@H](CO)O1)c1cc(Cl)cc(Cl)c1 -6.23%, COc1ccc(S(=O)(=O)Nc2ccc3c(c2)C(=O)N([C@H](C)CO)C[C@@H](C)[C@H](CN(C)S(=O)(=O)c2ccccc2)OCCCC[C@H](C)O3)cc1 -24.8%, Cc1ccc(S(=O)(=O)N(C)C[C@H]2OCCCC[C@@H](C)Oc3ccc(NS(=O)(=O)c4ccccc4)cc3C(=O)N([C@H](C)CO)C[C@H]2C)cc1 -8.87%, C[C@H]1CN([C@@H](C)CO)C(=O)c2cc(C#CCN(C)C)cnc2O[C@H]1CN(C)Cc1ccncc1 -5.33%, CCCC#Cc1ccc2c(c1)O[C@@H](CN(C)C(=O)c1cnccn1)[C@@H](C)CN([C@@H](C)CO)S2(=O)=O -11.5%
